Screens: PubChem, National Center for Advancing Translational Sciences (NCATS)
The full list was thinned out, with hits kept by preference.
Shiga inhibitor = blocks Shiga toxin action in Vero cells; Vero cells, Shiga toxin protein synthesis inhibition reporter; inhibition, % at 38.7 µM; actives 9.2% (n = 290,000); AID 2315; in the data active means inhibition mostly above about 28%, no sharp cut-off; inactive means mostly below about 43%; further: 0% is about no effect
Giardia FBPA inh = blocks Giardia fructose-bisphosphate aldolase activity | purified Giardia FBPA | actives 0.71% (n = 290,000) | Potency, µM (highest dose often 59.6 µM), inactives show at the highest dose activity, negative = inhibition, actives largely listed as inhibitors; further: potency means the concentration at half of the fitted maximal effect; on the % scale 0 is the no-effect control and ±100 the full control effect; nearly all actives have a fitted effect of over 55% in size
Target sequence (A8B2U2 whole entry, looked up): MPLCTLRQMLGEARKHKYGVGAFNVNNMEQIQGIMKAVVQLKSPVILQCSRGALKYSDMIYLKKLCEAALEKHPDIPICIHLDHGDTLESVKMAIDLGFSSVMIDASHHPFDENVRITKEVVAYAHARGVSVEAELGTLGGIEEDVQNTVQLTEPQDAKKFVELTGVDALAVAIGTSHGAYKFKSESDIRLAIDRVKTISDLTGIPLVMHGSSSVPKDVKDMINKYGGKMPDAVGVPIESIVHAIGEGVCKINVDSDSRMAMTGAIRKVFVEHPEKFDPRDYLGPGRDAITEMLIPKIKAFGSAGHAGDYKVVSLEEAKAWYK
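40 nM FBPA preincubated 10 min at RT with compound (up to 57.5 uM final), then substrate plus GAPDH/TPI/NAD/arsenate coupling and diaphorase/resazurin added. Fluorescence read after 20 min at RT, 525/598 nm.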
RE007 growth inh = less growth of the S. pombe RE007 Vpr strain; S. pombe RE007 Vpr strain, BacTiter-Glo ATP luminescence, 24 h; Potency, µM (top dose mostly 92.2 µM), without a hit: top-dose activity change, negative = less growth, usual class: inhibitors; actives 0.21% (n = 360,000); active means well fitted falling curve with a large enough effect; inconclusive means small, poorly fitted or top-dose-only effect; inactive means no such curve, though single readings can be large or run the other way; further: potency means the concentration at half of the fitted maximal effect; on the % scale 0 is the no-effect control and ±100 the full control effect; nearly all actives have a fitted effect of over 50% in size
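Fission yeast strain RE007, carrying one chromosomally integrated HIV-1 vpr copy, was seeded at OD 0.01 in PMG+AL medium with 23 nL pinned compound. After 24 h at 30 °C and 99% humidity, viability was read by BacTiter-Glo luminescence.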
CHX counter = affects cycloheximide protein synthesis inhibition readout, counter-screen; cell reporter, cycloheximide protein synthesis inhibition counterscreen; actives 12% (n = 300,000); AID 2314; max response, %; in the data active means max response mostly above about 13%, no sharp cut-off; inactive means mostly below about 14%; further: read at 38.3 µM for the half of the compounds with a filed dose; 0% is about no effect
LmPK inh = blocks Leishmania mexicana pyruvate kinase activity; actives 0.37% (n = 290,000); purified LmPK, Kinase-Glo ATP luminescence, 1 h; AID 1721; Q27686; Potency, µM (doses to about 57.5 µM), for inactives: at the top dose activity change, negative = inhibition, usual class: inhibitors; further: potency means the concentration at half of the fitted maximal effect; on the % scale 0 is the no-effect control and ±100 the full control effect
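ATP generated from ADP (0.1 mM) and PEP (0.5 mM) by 0.1 nM LmPK over 1 h at room temperature (pH 7.2 imidazole buffer) was detected by coupled luciferase luminescence. Values were normalized to uninhibited and no-enzyme wells.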
Tb PYK inh = blocks Trypanosoma brucei pyruvate kinase | Q57TT1 | TbPYK enzyme, Kinase-Glo Plus ATP luminescence, 45 min | Potency, µM (doses to about 76.8 µM), for the others: at the highest dose activity, negative = inhibition, hits mostly inhibitors | actives 0.12% (n = 410,000) | AID 624173; further: potency means the concentration at half of the fitted maximal effect; on the % scale 0 is the no-effect control and ±100 the full control effect; nearly all actives have a fitted effect of over 50% in size
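ADP (130 uM final) triggers the TbPYK reaction after compound addition; incubation is 45 min at room temperature. Kinase-Glo Plus is then added and luminescence imaged. Normalized data are fitted to concentration-effect curves.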
* marks the source's active call; other numbers are inactive results; ? = inconclusive; . = not tested or not shown; [ ] = dose if it differs, or a comment. Unless noted, the call rests on the fitted dose curve; in most records, active means well fitted curve in the direction sought with a large enough effect; inconclusive means small, poorly fitted or top-dose-only effect, or another doubt; inactive means no such curve, though single readings can be large; an effect the other way counts as inactive or inconclusive.

SMILES	Shiga inhibitor	Giardia FBPA inh	RE007 growth inh	CHX counter	LmPK inh	Tb PYK inh
Cn1c(CCn2ccccc2=O)nc2cc(NC(=O)COc3ccccc3)ccc21	18	.	-1%	29*	-11%	-1%
NCCNC(=O)c1ccc(Cl)cn1	-5	-12%	.	-6	.	6%
O=C1NNC(c2ccccc2)=N/C1=C\c1ccccc1	-11	0%	15%	-1	-14%	-1%
CC(C)(C)C1CCc2c(sc(NC(=O)c3ccco3)c2C(N)=O)C1 (configuration not stated)	24	5%	8%	15*	2%	-2%
COc1ccc(OCCSc2nc(N)cc(=O)[nH]2)cc1	2	-1%	8%	0	1%	-3%
O=C(N1CCCCC1)C1(S(=O)(=O)c2ccccc2)CC=CC1	10	3%	2%	17*	2%	-2%
c1ccc(NCc2cccnc2)cc1	-15	-1%	2%	-2	-2%	6%
Cc1cccc(N2N=C(C(=O)O)CCC2=O)c1	-8	-1%	9%	1	-3%	6%
Nc1nc(Nc2ccc(Cl)cc2Cl)nc(C(F)(F)F)n1	65*	-3%	12%	43*	3%	2%
Cc1c(C(=O)Nc2ccncc2)sc2nc(-c3ccccc3)cn12	22	-13%	8%	18*	-19%	2%
CN(C(=O)c1ccncc1)c1nnc(-c2cccnc2)s1	-3	3%	5%	-3	1%	-1%
O=C(N1CCOCC1)C1(S(=O)(=O)c2ccccc2)CC=CC1	-1	6%	6%	-3	-4%	1%
COc1cccc(Cn2c(=O)n(Cc3ccccc3)c(=O)c3c2c2cc(OC)ccc2n3C)c1	.	.	.	.	.	-2%
COCCCNC(=O)C1CCN(Cc2cc3ccccc3n2Cc2cccc(C)c2)CC1	.	.	.	.	.	-5%
CN(C)C(=O)CCCc1nc(-c2ccc(Cl)cc2)no1	156*	0%	-2%	38*	-5%	-5%
CCOC(=O)c1cc(-c2csc(COc3ccccc3)n2)on1	-5	0%	5%	-1	7%	-1%
Cc1nc(NC(=O)c2ccc([N+](=O)[O-])cc2Cl)sc1C(=O)N(C)C	12	-16%	-12%	-3	-3%	?
COc1cccc(CCNC(=O)c2cc(COc3c(F)cccc3F)on2)c1	-2	-10%	-30%	16*	-1%	6%
CCOC(=O)Cn1c(=O)n(CC2CCCO2)c2nc(-c3c(F)cccc3Cl)nc(C(N)=O)c21 (configuration not stated)	.	.	.	.	.	-2%
COc1ccccc1/C=C1\SC(N2CCC(C)CC2)=NC1=O	57*	7%	-11%	26*	-3%	8%
CCOC(=O)C1(CC2CC2)CCN(C(=O)c2cccnc2C)CC1	24	-4%	-3%	17*	5%	9%
Cc1ccc(-c2noc(-c3cc(-c4ccc(F)cc4)n[nH]3)n2)cc1	.	.	.	.	.	2%
O=C(OCC(=O)N1CCc2ccccc21)c1ccccc1	118*	0%	5%	43*	-25%	0%
Cc1nc(SCc2cccc(Oc3ccccc3)c2)n[nH]1	47	.	-19%	46*	2%	0%
COc1ccc(NC(=O)Cn2ncc3c4ccccc4n(Cc4ccccc4)c3c2=O)cc1OC	.	.	.	.	.	1%
SMILES	Shiga inhibitor	Giardia FBPA inh	RE007 growth inh	CHX counter	LmPK inh	Tb PYK inh
Cc1cccc(-c2nnc3sc(-c4ccccc4C)nn23)c1	46*	4%	7%	11	3%	0%
O=C1CN=C(Nc2ccccc2Cl)N1c1ccccc1	-8	.	3%	-1	-3%	-3%
CC(=O)c1cccc(NC(=O)C2C3C=CC(C3=C(c3ccccc3)c3ccccc3)C2C(=O)O)c1 (configuration not stated)	47	4%	-5%	11*	0%	6%
c1cncc(CNc2nc(-c3cccnc3)nc3ccccc23)c1	-10	-2%	5%	-4	0%	1%
O=S(=O)(Nc1ccc2c(c1)nc1n2CCN(Cc2ccccc2)C1)c1ccc(Cl)cc1	-5	-1%	-3%[3.69 µM]	-3	4%	.
COc1cc(NC(=O)Cn2nc(C(F)(F)F)c3c2CCC3)cc(OC)c1OC	.	.	.	.	.	-1%
O=C(CCc1nc2ccccc2[nH]1)NC1CCCCC1	7	-3%	-17%	4	4%	-3%
Cc1nc(NC(=O)c2ccc(OCC(C)C)cc2)sc1Cc1ccc2c(c1)OCO2	30*	0%	4%	19*	0%	6%
O=c1c(-c2cc(O)c(O)c(O)c2)coc2cc(O)c(O)c(O)c12	.	5µM*	.	.	.	.
CC(C)n1c(N2CCN(C(=O)Nc3ccc(Cl)cc3)CC2)nc2ccccc21	34*	4%	-13%	-1	0%	1%
Cc1ccccc1CCNC(=O)C1CCN(S(=O)(=O)c2ccc3c(ccn3C)c2)CC1	.	.	.	.	.	0%
Cc1cc(Br)ccc1NC(=O)CCS(=O)(=O)c1cccc2nsnc12	.	.	.	.	.	-6%
COc1ccc(C(=O)N2CCC3(CC2)CN(c2ncccn2)C3)cc1	.	11%	.	.	.	5%
C/C(=N/Oc1nc(C)cc(C)n1)c1ccc(Br)cc1	39	-20%	-15%	11	0%	-3%
Nc1nc(Nc2ccccc2Br)nc(C(F)(F)F)n1	24	0%	-9%	12	0%	1%
CCCOc1ccc2c(C)c(CC(=O)OC)c(=O)oc2c1	52*	0%	-21%	31*	-5%	3%
COc1ccc(C(=O)Nc2ccccc2C(=O)O)cc1Cl	66*	-21%	-4%	27*	?	-4%
CCOC(=O)C1(CC2CC2)CCN(C(=O)c2cc(OC)nc3ccccc23)CC1	88*	0%	12%	31*	5%	4%
O=C(CSc1ncn[nH]1)Nc1ccc2c(c1)CCC2	-14	0%	.	20*	2%	-11%
O=C(NCc1cccs1)c1ccc(Cn2c(SCc3cccc(F)c3)nc3cccnc32)cc1	.	.	.	.	.	-5%
COc1ccc(C2=Nn3c(nnc3-c3cccc(OC)c3OC)SC2)cc1OC	-17	8%	.	5	.	.
Cc1cc(N2C(=O)C(=O)/C(=C(/O)c3ccc(F)cc3)C2c2cccc(Br)c2)no1 (configuration not stated)	-3	10%	0%	1	8%	1%
COc1cc(NC(=O)c2cc(-c3cccs3)on2)cc(OC)c1OC	3	1%	-7%	14	0%	2%
